Laboratory results as given in PubChem BioAssay AID720519 (National Center for Advancing Translational Sciences (NCATS), 2013).
Results filed as inconclusive are left out. The source made the active and inactive calls. The call rests on the fitted dose curve; in most records, active means well fitted activation curve with a large enough effect; inconclusive means small, poorly fitted or top-dose-only effect; inactive means flat fitted curve, though single readings scatter.

assay: qHTS for Inhibitors of Cell Surface uPA Generation: Confirmatory Assay for Cherry-picked Compounds; details: cell surface uPA activity generation, qHTS confirmation; series mostly up to 115 µM; inhibition: at the top concentration; further: 0% is about no effect
How it was run: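 RAW 264.7 cells at 4000/well, incubated overnight, then treated with compounds. After 24 h at 37 C, viability was read by ATPlite luminescence. An increase in signal indicates blocked uPA-dependent LF entry.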

Structure (SMILES)	inhibition
CN(C(=O)c1ccccc1C(=O)OCC(=O)NCc1ccccc1)C1CCCCC1	-2% (inactive)
CCCS(=O)(=O)c1ccc(COC(=O)Cc2ccc([N+](=O)[O-])cc2)cc1	-2.02% (inactive)
O=C(CNC(=O)c1ccc(Br)o1)NNC(=O)c1ccccc1	-1.22% (inactive)
Cc1ccc(S(=O)(=O)N2CCN(C(=O)c3n[nH]c(=O)c4ccccc34)CC2)cc1	-1.76% (inactive)
CC1(C)CC(CCC(=O)NC(=S)Nc2ccccc2Cl)C(=O)O1 (stereo not drawn)	-2.62% (inactive)
COc1ccc(NC(=O)CN2C(=O)CSc3ncccc32)cc1	0.189% (inactive)
CCOc1ccc(Cl)cc1/C=N/NC(=O)c1ccccc1	-0.983% (inactive)
O=c1[nH]c2c(s1)C(c1ccc(O)cc1)C1C3CCC(C3)C1S2 (stereo not drawn)	4.53% (inactive)
Cn1c(SCC(=O)NNC(=O)c2ccc(Br)cc2)nnc1-c1cccnc1	-1.95% (inactive)
COC(=O)CNC(=O)COC(=O)/C=C/c1ccccc1[N+](=O)[O-]	-2.86% (inactive)
CN1CCN(C2=Nc3ccccc3Oc3ccc(Cl)cc32)CC1	0.247% (inactive)
COc1ccc(NC(=O)CCNS(=O)(=O)c2ccccc2F)cc1S(=O)(=O)N1CCOCC1	-1.83% (inactive)
COc1cc(/C=N/NC(=O)c2ccncc2)ccc1O	1.09% (inactive)
O=C1N[C@@H](Cc2c[nH]c3ccccc23)C(=O)N[C@H]1Cc1ccccc1	1.15% (inactive)
CN(C)C(=S)Nc1ccc(S(=O)(=O)N2CCCCC2)cc1	-1.79% (inactive)
CNC(=O)[C@@H]1CCC(=O)N1	-2.39% (inactive)
COCCN(C(=O)c1ccc(OC2CCN(S(=O)(=O)N(C)C)CC2)cc1)C(C)C	0.226% (inactive)
C=CCOC(=O)C1=C[C@H](c2ccc(C(F)(F)F)cc2)[C@@H](CCCO)[C@H](OCC)O1	-3.55% (inactive)
O=C(NCCCn1ccnc1)C(=O)NCC(c1cccnc1)N1CCN(c2ccc(F)cc2)CC1 (stereo not drawn)	-0.766% (inactive)

Structure (SMILES)	inhibition
O=C(OCC(=O)N1CCOCC1)c1c(Cl)ccc(Cl)c1Cl	-0.916% (inactive)
CCN(C(=O)c1c(C)noc1C)c1c(N)n(Cc2ccccc2)c(=O)[nH]c1=O	-0.453% (inactive)
CCOC(=O)Oc1c(OC)cc(C(=O)O[C@@H]2C[C@@H]3CN4CCc5c([nH]c6cc(OC)ccc56)[C@H]4C[C@@H]3[C@H](C(=O)OC)[C@H]2OC)cc1OC	-2% (inactive)
O=C1CCCC/C1=C\Nc1ccc(S(=O)(=O)Nc2cnc3ccccc3n2)cc1	-1.58% (inactive)
CC(C)Cn1cnc2c1c(=O)[nH]c(=O)n2Cc1ccccc1	1.57% (inactive)
CCn1nc(NS(=O)(=O)c2ccccc2)c2cc3cc(C)ccc3nc21	-3.18% (inactive)
Cc1cc(=O)n2nc(N3CCCC(C(=O)NCc4ccc(Cl)cc4)C3)sc2n1 (stereo not drawn)	-2.22% (inactive)
CCCNC(=O)C1CCC(CNS(=O)(=O)c2ccc3c(c2)CC(C)N3C(C)=O)CC1 (stereo not drawn)	-0.644% (inactive)
O=C(C1CCCCN1S(=O)(=O)c1ccc(F)cc1)N1CCN(c2ccccc2F)CC1 (stereo not drawn)	0.855% (inactive)
Cc1ccc(N2C(=O)c3ccccc3C2(O)c2ccccc2)cc1 (stereo not drawn)	-1.52% (inactive)
C[N+]1(CC(O)c2ccccc2)CCCCCC1 (stereo not drawn)	-0.146% (inactive)
O=C(O)c1ccc(-c2ccc(/C=C3\NC(=O)N(Cc4ccc(Cl)cc4)C3=O)o2)cc1	-0.247% (inactive)
COc1cc(CCC(=O)OCC(=O)Nc2ccc(C)cc2Br)cc(OC)c1OC	-1.75% (inactive)
O=C(/C=C/c1cccc(F)c1)Nc1cc(S(=O)(=O)N2CCOCC2)ccc1Cl	-2.51% (inactive)
O=C(CCN1CCN(c2ccccc2F)CC1)Nc1ccc(F)cc1	-3.33% (inactive)
O=C(O)CC1(CC(=O)NCc2ccc(Cl)cc2)CCCCC1	-1.48% (inactive)
COc1cc(/C=N/NC(=O)Cc2csc(C)n2)ccc1OCC(C)C	-0.993% (inactive)
COc1ccc(C(c2sc3nc(C)nn3c2O)N2CCC(C(N)=O)CC2)cc1OC (stereo not drawn)	-3.21% (inactive)
CCn1c(=O)cc(C(=O)OC)sc1=Nc1ccc(F)c(F)c1	-3.55% (inactive)
